Bioassay records as filed in PubChem.
GLS inhibitor: qHTS for Inhibitors of Glutaminase (GLS) | Potency, µM (series often up to 45.5 µM), for inactives: at the top dose activity change, negative = inhibition, hits mostly inhibitors | actives 0.21% (n = 410,000) | Glutaminase kidney isoform, mitochondrial (Homo sapiens), O94925 | GLS enzymatic activity, qHTS titration
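hKGA in 45 mM KH2PO4 (pH 8.2), 0.02% Tween-20 with compound, then 1mM L-Glutamine (stock as added) plus glutamate oxidase/HRP/Amplex red coupling mix. Fluorescence read initially and after 30 min at RT; signal change reflects glutamate formation.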
Pin1 inh: qHTS Assay to Find Inhibitors of Pin1. Peptidyl-prolyl cis-trans isomerase NIMA-interacting 1 (Homo sapiens), Q13526. Pin1 FP peptide displacement, HiFluor488, 10 min. Potency, µM (top dose mostly 115 µM), for inactives: top-dose activity, negative = inhibition, usual class: inhibitors. actives 0.009% (n = 390,000); active means well fitted inhibition curve with a large enough effect in the polarisation, with a control signal flat, not every such curve was filed as active; inconclusive means small, poorly fitted or top-dose-only effect, or effect the other way, or a change in a side signal; inactive means no such curve, though single readings can be large or run the other way; the % refers to the polarisation
Target sequence (Q13526 whole entry, looked up): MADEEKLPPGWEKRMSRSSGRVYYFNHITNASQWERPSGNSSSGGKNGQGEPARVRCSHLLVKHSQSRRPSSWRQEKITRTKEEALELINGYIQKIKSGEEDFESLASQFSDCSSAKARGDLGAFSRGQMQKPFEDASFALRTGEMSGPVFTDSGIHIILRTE
Tb PGK inh: qHTS Assay to Find Inhibitors of Phosphoglycerate Kinase; Phosphoglycerate kinase, glycosomal (Trypanosoma brucei brucei), P07378; PGK/GAPDH coupled, Kinase-Glo luminescence, 60 min; Potency, µM (titrated, usually from 57.5 µM), for inactives: top-dose activity change, negative = inhibition, hits mostly inhibitors; actives 0.043% (n = 380,000); further: nearly all actives have a fitted effect of over 60% in size
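Luminescent ATP detection (Kinase-Glo Plus) follows a 60-minute room-temperature incubation, with wells lacking PGK as controls. Buffer: 100 mM TEA (pH 7.6), 5 mM MgCl2, 0.01% Tween-20. Coupling enzyme GAPDH (100 nM final) supplies unstable 1,3-BPG in-well.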
VDR inh: Inhibitors of the vitamin D receptor (VDR): qHTS. AID 504847, 2011. Potency, µM, without a hit: max response, negative = inhibition, most hits filed as inhibitors. actives 0.93% (n = 400,000). VDR-SRC2-3 peptide fluorescence polarization, 2 h
Target sequence (P11473 whole entry, looked up): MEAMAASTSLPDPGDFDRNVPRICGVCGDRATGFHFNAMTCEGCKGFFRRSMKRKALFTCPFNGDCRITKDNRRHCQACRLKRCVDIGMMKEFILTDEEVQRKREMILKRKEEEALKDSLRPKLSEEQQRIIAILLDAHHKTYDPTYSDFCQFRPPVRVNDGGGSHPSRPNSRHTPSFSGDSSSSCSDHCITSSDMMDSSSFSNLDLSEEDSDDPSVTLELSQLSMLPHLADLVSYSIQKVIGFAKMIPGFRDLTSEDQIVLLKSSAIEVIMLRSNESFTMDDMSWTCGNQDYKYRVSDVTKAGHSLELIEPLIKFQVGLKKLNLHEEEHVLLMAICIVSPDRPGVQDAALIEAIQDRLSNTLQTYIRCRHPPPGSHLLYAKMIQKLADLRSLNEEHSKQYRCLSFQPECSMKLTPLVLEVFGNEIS
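Inhibition of the VDR/SRC2-3 peptide interaction is quantified by fluorescence polarization. Compounds (23 nl, pintool) incubate with the reagents for 2 hours at ambient room temperature.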
Tb PFK block: qHTS Assay to Find Inhibitors of T. brucei phosphofructokinase. T. brucei PFK, ADP-Glo luminescence. Potency, µM (top dose mostly 57.5 µM), for inactives: top-dose activity, negative = inhibition, most hits filed as inhibitors. actives 0.17% (n = 330,000). AID 485367, 2010;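 further: 0% = uninhibited 1x PFK enzyme wells and -100% = no-enzyme wells; nearly all actives have a fitted effect of over 60% in size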
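In TEA buffer at pH 8.0 with 5 mM MgCl2, enzyme (1.25 nM) converted F6P (0.5 mM) and ATP (0.1 mM) for 45 min at room temperature. ADP product was read by luciferase luminescence.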
An asterisk follows results filed as active; i = inactive; ? = inconclusive; · = no result shown; ! = not active in a repeat. This is a sample that favours compounds with a hit; in the whole collection about 1.1% have one here. Unless noted, the call rests on the fitted dose curve; in most records, active means well fitted curve in the direction sought with a large enough effect; inconclusive means small, poorly fitted or top-dose-only effect, or another doubt; inactive means no such curve, though single readings can be large; an effect the other way counts as inactive or inconclusive. Unless noted, on the % scale 0 is the no-effect control and ±100 the full control effect; potency means the concentration at half of the fitted maximal effect.

SMILES | GLS inhibitor | Pin1 inh | Tb PGK inh | VDR inh | Tb PFK block
NNc1ccc([N+](=O)[O-])c2[nH][nH]c(=O)c12 | 7.9µM* | · | ? | · | ·
CCOC(=O)N1CCN(S(=O)(=O)N2CCCC(C(=O)NCCCN3CCCCC3)C2)CC1 (stereo unspecified) | -3% | -3% | 2% | 15% | 1%
O=C(N/N=C/c1ccc(N2CCCCC2)o1)c1ccccc1 | -2% | ? | 2% | 22µM* | -15%
COC(=O)c1c(-c2ccc(C)cc2)csc1NC(=O)C1CC=CCC1C(=O)O (stereo unspecified) | 7% | 35% | i | 1% | 8%
COc1cc(/C=C2\C(=O)ON=C2c2ccccc2)cc(OC)c1OC | -7% | 1% | -3% | 28µM* | -5%
CC(=O)N(c1ccc2oc(=O)sc2c1)S(=O)(=O)c1cccs1 | 1% | -17% | 0% | 89µM* | 29%
CC1=C(C(N)=O)C(c2ccccc2[N+](=O)[O-])n2ncnc2N1 (stereo unspecified) | 30% | -2% | · | 25µM* | -6%
Cc1ccc(N2C(=O)C3C4C=CC(CNC(=S)N5CCN(c6ccccn6)CC5)(O4)C3C2=O)cc1 (stereo unspecified) | 2% | 14% | -11% | 79µM* | 14%
CC(C)(C)C1=CC(=O)C(N2CCOCC2)=CC1=O | 7% | 3% | 8% | -9% | -6%
CCN(CC)C(=O)c1sc(NC(=O)C(C)Sc2nc(-c3ccccc3)cc(C(F)(F)F)n2)c(C(=O)OC)c1C (stereo unspecified) | -3% | 13% | 2% | 35µM* | ·
COc1ccc(OCC(O)Cn2c(NCCO)nc3c2c(=O)n(C)c(=O)n3C)cc1 (stereo unspecified) | 9% | 5% | -8% | 8% | ·
CCOc1ccc(NC(=S)Nc2ccc3nsnc3c2)cc1 | 0% | ? | -6% | 79µM* | 4%
Cc1nnc(N=c2ssnc2Cl)o1 | ? | -15% | 2% | ? | ?
O=C(O)c1nc(NCCc2ccccc2)ncc1Cl | -13% | 5% | -4% | -12% | 0%
O=C(O)CN1C(=O)/C(=C\c2cn(-c3ccccc3)nc2-c2ccccc2)SC1=S | ? | 43µM* | -10% | ? | -12%
Oc1c(Cl)cc(Cl)cc1/C=N/c1nc(-c2ccc(Cl)cc2)cs1 | -15% | -9% | i | -10% | 2%
CC(C)=CCOc1ccc(/C=C/C(=O)c2ccc(OCC=C(C)C)cc2OCC(=O)O)cc1 | -1% | · | · | 10µM* | ·
c1ccc(CNc2ccnc(-c3ccoc3)n2)cc1 | · | · | · | 79µM* | ·
CCCCN(C)c1c(C)nc2ccc(C(=O)N(C)Cc3ccco3)cn12 | 6% | · | · | · | ·
CCOc1c(Br)cc(/C=C2\N=C(C)OC2=O)cc1Br | 4% | 5% | -11% | -3% | -5%
Cc1ccc(OCC(=O)Nc2cc(C(=O)O)cc(C(=O)O)c2)cc1C | ? | 4% | -5% | 18µM* | ?
COc1cc(CN2CCc3c([nH]c4ccccc34)C2)cc(OC)c1 | ? | 1% | -2% | 50µM* | -1%
Cc1ccc2c(c1)-c1nc(-c3ccccc3)cc(-c3ccccc3)c1CO2 | 8% | 1% | 0% | 0% | ·
Cc1noc(C)c1-c1nccc(N(C)Cc2ccco2)n1 | · | · | · | 45µM* | ·
c1ccc(-c2cccc(N3CCC4(CCNCC4)CC3)c2)cc1 | · | · | · | 89µM* | ·
SMILES | GLS inhibitor | Pin1 inh | Tb PGK inh | VDR inh | Tb PFK block
COC1=C(N)C(=O)c2nc(-c3nc(C(=O)O)c(C)c(-c4ccc(OC)c(OC)c4O)c3N)ccc2C1=O | 2% | ? | ? | 14µM* | ?
CC/C=C\C/C=C\C/C=C\CCCCCCCC(=O)O | 22µM* | ? | -3% | 22µM*! | -2%
CC1(c2nnnn2-c2ccc3c(c2)OCCO3)CCC(=O)N1CCc1ccccc1F (stereo unspecified) | 7% | · | · | · | ·
COc1ccc(NC(=O)c2cc(C3CCCCN3S(=O)(=O)Cc3ccccc3)on2)c(C)c1 (stereo unspecified) | 0% | · | · | · | ·
CCC(Oc1ccccc1)C(=O)Nc1ccccc1OCc1cc(=O)n2ccccc2n1 (stereo unspecified) | 1% | -9% | -2% | 7% | ·
O=[N+]([O-])c1cc(S(=O)(=O)Nc2ccccc2)ccc1N1CCN(c2ccc(O)cc2)CC1 | -4% | -10% | i | -7% | -11%
COCc1ccc(-c2c(-c3cc(OC)cc(OC)c3)oc(=O)c3cc(OC)c(OC)cc23)cc1 | 4% | 7% | -7% | -21% | 0%
CN1CCc2c(sc(/N=C/c3cccs3)c2C(N)=O)C1 | ? | ? | i | 32µM* | 4%
O=C1/C(=C\c2cc(Br)cc(Br)c2O)SC(=S)N1Cc1ccccc1 | 21% | 16% | -26% | 50µM* | 3%
COc1ccc2nc(-c3cccc(N)c3)[nH]c2c1 | 9% | 4% | -9% | -4% | 2%
COc1ccccc1-c1ccc2ncnc(N3CCNCC3)c2c1 | · | · | · | -22% | ·
O=c1oc(-c2ccc(O)c(O)c2)cc2cc(O)cc(O)c12 | 18µM* | ? | -7% | -7% | ?
COc1ccc(Cl)cc1NC(=O)CSc1cn(CC(=O)N2CCCCCC2)c2ccccc12 | -8% | ? | -10% | 6% | ·
CCCSc1nc(O)c(C(c2ccc(OC)c(O)c2)c2c(O)nc(SCCC)n(C)c2=O)c(=O)n1C | 12% | -2% | -2% | 35µM* | 2%
Cc1ccc(-c2n[nH]c3c2C(c2ccccc2Cl)N(c2ccc(C(=O)O)cc2)C3=O)cc1 (stereo unspecified) | 7.1µM* | -11% | -18% | -19% | ·
O=S(=O)(Nc1ccc(Br)cc1)c1cccc(NS(=O)(=O)c2cccs2)c1 | 14% | -2% | -4% | -4% | ·
CCOC(=O)C1=C(C)NC(=S)NC1c1ccc(-c2cccc(Cl)c2C)o1 (stereo unspecified) | -6% | 30% | -3% | 79µM* | 0%
Cc1ccc(NC(=O)CN2C(=O)CCc3ccccc32)cc1C | -13% | -3% | i | -1% | ·
Cc1nc2ccccn2c1C(O)(c1ccccc1)c1ccccc1 | · | 0% | · | · | ·
c1ncc(-c2ccoc2)c(NC2CC2)n1 | · | · | · | 50µM* | ·
CCN(C(=O)Cn1cc(C(=O)c2ccc(F)cc2)c(=O)c2ccc(C)nc21)c1cccc(C)c1 | 5% | 56% | -6% | 1% | ·
O=C(N/N=C/c1ccc(N2CCOCC2)o1)c1cccc([N+](=O)[O-])c1 | -2% | ? | -5% | ? | -8%
Cc1ccc2nc(N)[nH]c(=O)c2c1Sc1ccncc1 | 3% | · | · | -1% | ·
O=C(CSc1cccc2cccnc12)OCC(=O)c1ccc(Br)cc1 | 6% | -1% | 0% | 14% | 1%
